Screens (PubChem BioAssay)
TTR transcr act = activators of transthyretin transcription. SH-SY5Y TTR promoter Gaussia luciferase, luminescence; 100% = recombinant luciferase protein wells. activation, % at 16.7 µM. 92,000 tested, 1.3% active. AID 1117267;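 active = activation above the mean of all tested compounds plus 3 SD, cut at about 9.5% in these data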;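 note: cells exposed to compounds for one day before reading; 0% = median of all test compound wells on the plate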
HuH7 TTR inh = HuH7 TTR transcription inhibition, counter-screen; HuH7 TTR promoter-Gaussia luciferase reporter, luminescence; 1,100 tested, 4% active; shares compounds with TTR transcr act; AID 1117279; inhibition, % at 16.7 µM;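 active = average inhibition above the solvent-only control wells' mean plus 3 SD, cut at about 15% in these data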;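 note: 0% = cells with DMSO only and 100% = cells with inhibitor control FD; inhibitors lower well luminescence so higher value means more inhibition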
TTR act confirm = confirmation of human transthyretin transcription activators; shares compounds with TTR transcr act; SHSY5Y TTR promoter Gaussia luciferase, luminescence; 100% = purified Lucia enzyme wells, no cells; activation, % at 16.7 µM; 1,100 tested, under 10 active;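 active = mean activation above a set limit taken from the earlier primary screen, cut at about 11% in these data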;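 note: 0% = DMSO-treated cells and 100% = recombinant Lucia luciferase without cells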
* marks the source's active call; other numbers are inactive results. Shown is part of a subset that was picked to be rich in hits.

SMILES	TTR transcr act	others
COc1ccc(N(CC(=O)N/N=C/c2ccc(OC3CSC3)cc2)S(=O)(=O)c2ccccc2)cc1	0
O=C(Nc1ccc2c(c1)OCO2)C1CC(=O)N(CCc2ccccc2)C1 (centres undefined)	-2
CC(OC(=O)COc1ccccc1)C(=O)NC1CCCC1 (centres undefined)	-1
COc1cc2c(cc1NC(=O)c1cc(-c3ccncc3)nc3ccccc13)oc1ccccc12	15*	HuH7 TTR inh=4;TTR act confirm=-1
O=C(NCCc1ccccc1)OCc1cn(Cc2ccccc2F)nn1	20*	HuH7 TTR inh=-2;TTR act confirm=0
COc1ccc(S(=O)(=O)N2CCCOC2CNC(=O)C(=O)NCc2ccco2)cc1 (centres undefined)	0
CCC(C)(C)n1nnnc1C(c1ccc(C)cc1)N1CCCC1 (centres undefined)	18*	HuH7 TTR inh=-7;TTR act confirm=1
Nc1[nH]c(=O)nc2snnc12	1
O=S(=O)(NCc1csc(-c2cccnc2)n1)c1ccc(Br)cc1	1
O=C(Nc1ccc(F)cc1)OCc1cn(Cc2ccc(F)cc2F)nn1	0
Nc1nonc1C(=O)NCCNc1ccc([N+](=O)[O-])cc1	0
O=C(Nc1c(C(=O)N2CCCCC2)cnn1-c1ccccc1)c1ccccc1	5
O=[N+]([O-])c1cnc2ccccc2c1Sc1ccccc1	0
COC(=O)c1ccc(CN2C(=O)c3ccccc3C2=O)o1	0
O=C(Nc1nc2ccccc2s1)c1cccc(S(=O)(=O)N2CCc3ccccc32)c1	-2
COC(=O)[C@]12C[C@H](CC(=O)NCC34CC5CC(CC(C5)C3)C4)C(=O)N(CCc3ccc(OC)c(OC)c3)C1=C[C@H](C(C)C)O[C@@H]2C1CC1	4
C=CCN1C(=O)[C@H](CC(=O)NCc2ccccc2)[C@@]2(C(=O)OCC)CCCC=C12	2
CCCCN(C)C(=O)c1c[nH]c2ccc(S(=O)(=O)N3CCOCC3)cc2c1=O	11*	HuH7 TTR inh=-7;TTR act confirm=1
COc1ccc(NC2=Nc3cccc4cccc2c34)cc1	15*	HuH7 TTR inh=-10;TTR act confirm=-1
O=C1CSC(=S)N1c1ccccc1	2
Nc1[nH]c(C(=O)c2ccccc2)c(-c2ccc(Br)cc2)c1C(=O)N1CCN(CCO)CC1	-2
Cc1ccc(C2CC(c3ccccc3)=NN2C(=S)Nc2ccccc2)o1 (centres undefined)	11*	HuH7 TTR inh=25*;TTR act confirm=0
O=C(NCCc1ccccc1)OCc1cn(-c2cccc(F)c2F)nn1	-2
COP(=O)(O)C(C)NC(=O)OCc1ccccc1 (centres undefined)	8
Cc1cc2nc(-c3ccccc3)c(CC3CCCCC3)n2c(C)c1Br	22*	HuH7 TTR inh=-8;TTR act confirm=1
SMILES	TTR transcr act	others
CCCCCn1nnnc1C1(C)CCCCC(=O)N1Cc1ccco1 (centres undefined)	1
Nc1c(C(=O)N2CCOCC2)cnn1Cc1ccccc1	0
O=C(N=C1SC2CS(=O)(=O)CC2N1Cc1ccccc1)C1CC1 (centres undefined)	0
C[C@H]1C(=O)N2[C@@H](C[C@]3(c4c[nH]c5ccccc45)c4ccccc4N(S(=O)(=O)c4ccccc4)[C@H]23)C(=O)N1C	-1
O=C1C(Cl)=C(NCCCN2CCOCC2)C(=O)N1CCc1ccccc1	69*	HuH7 TTR inh=-3;TTR act confirm=-1
CCCC1CCC2(CC1)CCC2OC(=S)NCc1cccc(OC)c1 (centres undefined)	1
CC(C)NC(=O)c1cc2n(n1)C(C(F)(F)F)CC(c1ccco1)N2 (centres undefined)	0
CCC1(C)Cc2sc3c(=O)[nH]c(=S)[nH]c3c2CO1 (centres undefined)	18*	HuH7 TTR inh=-10;TTR act confirm=0
Cc1ccnc(NS(=O)(=O)c2ccc(NC(=O)C3CC3)cc2)n1	5
CNc1nc(N)c([N+](=O)[O-])c(Nc2cccc(OC)c2)n1	0
COC(=O)c1cc(-c2cccc(C#N)c2)c(=O)n2c1CCC2	-1
CN(Cc1ccccc1)C(=O)OCc1cn(Cc2cccc(C(F)(F)F)c2)nn1	1
CCOc1cc(CO)c(Br)cc1OCC(=O)O	1
CCCC(=O)OC[C@H]1CN([C@H](C)c2ccccc2)S(=O)(=O)c2c(F)cccc2O1	-2
CC(=O)c1cccc(OCc2cc(C(=O)N3CCC(N4CCCCC4)CC3)no2)c1	1
CCOC(=O)C(NC(=O)NCc1cccc(C(F)(F)F)c1)(OCC)C(F)(F)F (centres undefined)	0
CC(C)(C)CCN1CCC[C@H](NC(=O)COc2ccc(F)c(Cl)c2)C1	0
O=C(c1ccccc1)n1ccc2ccc(-c3ccc4ccn(C(=O)c5ccccc5)c4c3)cc21	3
Cc1cc(C(F)F)n2nc(C(=O)O)nc2n1	0
